# In PMC4336329 (PLoS ONE, 2015):
# Hit rate of the full screen: of about 310,000 compounds, about 14,000 (4.5%) showed an effect of 50% or more. The effect is printed as a negative number. Only a selection was taken, and strong results are over-represented in it overall.
# Target: human ether-à-go-go-related gene (hERG) potassium channel (human, UniProt Q12809)
# Assay: primary screen, population patch clamp on CHO cells stably expressing hERG; higher = less effect of the substance
# 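Further: peak tail current of the secondary pulse compared with the same well before compound.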
# human ether-à-go-go-related gene (hERG) potassium channel, sequence (Q12809 whole entry, looked up): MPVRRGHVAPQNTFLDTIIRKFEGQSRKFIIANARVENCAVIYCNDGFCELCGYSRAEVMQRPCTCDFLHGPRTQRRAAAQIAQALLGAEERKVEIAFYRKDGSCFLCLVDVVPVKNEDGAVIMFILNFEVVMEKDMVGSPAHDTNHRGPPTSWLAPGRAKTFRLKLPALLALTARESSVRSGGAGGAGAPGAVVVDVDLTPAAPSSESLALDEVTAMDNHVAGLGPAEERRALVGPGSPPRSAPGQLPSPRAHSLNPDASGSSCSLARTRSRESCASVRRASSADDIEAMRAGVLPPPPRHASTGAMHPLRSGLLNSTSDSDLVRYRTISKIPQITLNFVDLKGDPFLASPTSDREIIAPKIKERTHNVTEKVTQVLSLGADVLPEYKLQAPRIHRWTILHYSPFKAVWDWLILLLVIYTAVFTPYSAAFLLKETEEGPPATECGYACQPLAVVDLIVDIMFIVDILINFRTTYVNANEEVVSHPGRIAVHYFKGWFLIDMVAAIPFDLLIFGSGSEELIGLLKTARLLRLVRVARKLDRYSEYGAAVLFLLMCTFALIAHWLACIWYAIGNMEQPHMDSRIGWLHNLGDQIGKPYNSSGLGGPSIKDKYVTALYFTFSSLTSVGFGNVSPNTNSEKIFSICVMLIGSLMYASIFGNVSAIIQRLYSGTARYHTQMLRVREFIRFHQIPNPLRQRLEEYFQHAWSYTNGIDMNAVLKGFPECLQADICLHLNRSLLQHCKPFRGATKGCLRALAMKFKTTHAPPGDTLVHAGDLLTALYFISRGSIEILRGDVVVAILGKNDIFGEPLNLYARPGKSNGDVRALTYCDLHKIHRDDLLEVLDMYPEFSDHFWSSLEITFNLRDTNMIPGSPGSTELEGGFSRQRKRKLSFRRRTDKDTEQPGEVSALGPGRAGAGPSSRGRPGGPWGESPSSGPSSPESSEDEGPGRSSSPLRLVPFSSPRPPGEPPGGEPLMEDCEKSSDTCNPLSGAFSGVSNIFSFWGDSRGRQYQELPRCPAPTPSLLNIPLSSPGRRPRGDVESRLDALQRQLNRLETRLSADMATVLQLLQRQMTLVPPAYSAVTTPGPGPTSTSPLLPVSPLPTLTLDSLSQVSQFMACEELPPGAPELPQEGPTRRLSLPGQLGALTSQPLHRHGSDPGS
row,Compound,"hERG current change (%, negative = inhibition) at 10uM [%]"
1,CCN1CCN(c2ncnc3scc(-c4ccc(C)c(C)c4)c23)CC1,-76.4
2,O=C(NCCCCNC(=O)c1ccccc1F)c1ccccc1F,14.8
3,O=C(C1=C(O)C(=O)N(CC2CCCO2)C1c1ccc(Cl)cc1Cl)c1ccco1 (stereo not shown),18.5
4,Cc1nn(-c2ccccc2)c(N2CCCC2)c1/C=C1\N=C(c2ccccc2)OC1=O,11.7
5,O=C(Cc1coc2cc3c(cc12)CCC3)OCc1cc(=O)n2c(n1)sc1ccccc12,4.53
6,COc1ccc(N(Cc2cc3ccccc3[nH]c2=O)S(=O)(=O)c2ccccc2)cc1,2.91
7,CCOC(=O)c1c(C)[nH]c(C(=O)N2CCCC(C(=O)c3cccc(OC)c3)C2)c1C (stereo not shown),-8.55
8,CC1CN(C(=O)C2CC(=O)N(c3ccc(Cl)cc3)C2)CC(C)O1 (stereo not shown),-13.3
9,CC1(C)NC(=O)N(CC(=O)N2CCN(c3cccc(C(F)(F)F)c3)CC2)C1=O,6.26
10,CCOC(=O)C1CCCN(C(=O)c2ccc(Cn3c(=S)[nH]c4cc(C(=O)OC)ccc4c3=O)cc2)C1 (stereo not shown),10.6
11,O=C(NC1CCCCC1)Oc1ccccc1,17.2
12,CN1CCc2c(sc(NC(=O)c3ccc4ccccc4c3)c2C(N)=O)C1.Cl,-5.05
13,Cc1c(C(=O)NCCSCc2cccc(C(F)(F)F)c2)cnn1-c1ccc(F)cc1,-64.6
14,CC(C)Oc1ccc(C(=O)Nc2c3c(nn2-c2ccccc2)CS(=O)(=O)C3)cc1,-65.9
15,C(=C\c1ccco1)/c1nc2ccccc2[nH]1,8.91
16,COc1c(O)ccc2c1-c1c3c(cc4c1C(C2)N(C)CC4)OCO3 (stereo not shown),-28.7
17,CCC(=O)N1N=C(c2cccs2)CC1c1ccc(C)cc1 (stereo not shown),2.52
18,CCOC(=O)N1CCN(CCC(=O)Nc2ccc(F)c(F)c2)CC1,0.204
19,CCOC(=O)c1nc(NCc2cccnc2)c2ccccc2n1,-15.3
20,O=C(OCC(=O)N1CCN(c2ccccc2)CC1)c1cc(Br)ccc1Cl,-25.3
21,Cc1ccc(CCNC(=O)c2nc(CS(=O)(=O)c3ccc(Cl)cc3)no2)cc1,31.6
22,COc1ccccc1C(=O)N/N=C/C(C)=C/c1ccccc1,-73.8

row,Compound,"hERG current change (%, negative = inhibition) at 10uM [%]"
1,CSCCC1NC(=O)N(CC(=O)N2CCc3ccccc3C2)C1=O (stereo not shown),-1.18
2,COc1ccc(-c2nc(-c3ccc(NC(=O)c4ccncc4)cc3)no2)cc1OC,7.54
3,Cc1noc(C)c1COc1ccc(CC(=O)NC2CCCCCC2)cc1,39.5
4,O=C(CCS(=O)(=O)c1cccc2nonc12)N1CCN(c2ccc(F)cc2)CC1,-60.8
5,O=C(Nc1ccnn1C1CCN(Cc2cccc(O)c2)CC1)C1CCCC1,-36.5
6,COc1ccc(-c2noc(C3CCCN(C(=O)c4cccs4)C3)n2)cc1 (stereo not shown),-21.1
7,O=C(Nc1ccnn1C1CCN(Cc2ccccc2)CC1)C1CCCC1,-36.7
8,CCN1CCN(CCCN(Cc2ccco2)C(=S)Nc2ccc(Cl)cc2)CC1,-64.2
9,CCc1cccc(C)c1NC(=O)CSc1nc2ccc(N3C(=O)c4ccccc4C3=O)cc2s1,4.44
10,COc1cccc(NC(=O)COC(=O)c2ccccc2C(=O)N2CCN(c3ccccc3)CC2)c1,-11.8
11,COC(=O)c1ccccc1NC(=O)Cn1c(=O)n(CCC(=O)NC2CCN(Cc3ccccc3)CC2)c(=O)c2ccccc21,-34.8
12,CCCCNCc1cc(Br)c(OCC(=O)NCc2ccccc2)c(OC)c1.Cl,-39.4
13,CCOc1ccc(CCNC(=O)c2nnc(Cc3ccc(F)cc3)o2)cc1OCC,-1.78
14,COc1ccc(NC(=O)N2CCC(Cc3ccccc3)CC2)cc1,-3.45
15,O=C(NCCc1nc2ccccc2[nH]1)/C(=C/c1ccco1)NC(=O)c1ccc(Br)cc1,-69.9
16,CC1(C)CC2CC(C)(CN2C(=O)COC(=O)c2cccc(O)c2)C1 (stereo not shown),6.76
17,O=C(Cc1nnc(NC(=O)Nc2ccccc2F)s1)NCc1ccccc1,8.98
18,COc1cc(OC)cc(-c2n[nH]c(=S)n2-c2ccc3c(c2)OCO3)c1,15.4
19,COc1ccc(C(=O)N2CCC(C(=O)N3CCN(Cc4ccccc4)CC3)CC2)cc1,-9.58
20,Cc1cccc(NC(=O)CN2CCN(C(=O)c3cnn(Cc4ccccc4)c3)CC2)c1C,-87.2
21,CCOC(=O)c1[nH]ncc1[C@@H]1C[C@H]2CN(Cc3cccc(Cl)c3)C(=O)[C@]23CCCN13,-27.4
22,COc1ccc(C(=O)N2CCC(C(=O)N3CCN(c4ccccc4)CC3)CC2)cc1,-48.7

row,Compound,"hERG current change (%, negative = inhibition) at 10uM [%]"
1,COCc1cc(=O)[nH]c(Nc2nc(C)c3cc(OC)ccc3n2)n1,7.05
2,C=CC(C)(C)O[C@@H]1O[C@H](CO)[C@@H](O)[C@H](O)[C@H]1O,40.6
3,Cc1nonc1C1CCCN1Cc1cn[nH]c1-c1ccc(-c2ccccc2)cc1 (stereo not shown),-24.6
4,O=S(=O)(Cc1cccc(C(F)(F)F)c1)c1ncn[nH]1,17.9
5,CCCCCCOc1ccc(N2C(=O)CC(N3CCN(CCN=CC4C(=O)CC(C)(C)CC4=O)CC3)C2=O)cc1 (stereo not shown),-32.5
6,CCOC(=O)Cc1cc(=O)n2[nH]cc(-c3cccc(Br)c3)c2n1,35.6
7,CCN1CCN(C(=O)C2CCN(c3nnc(C)c4c(C)n(-c5ccc(C)cc5)nc34)CC2)CC1,3.86
8,COc1ccc(/C=N/NC(=O)c2ccc(Br)cc2)cc1CN1CCOCC1,-64.8
9,CCCOc1ccc(C(=O)OCCN2CCCCC2)c(O)c1.Cl,-58.7
10,N#Cc1ccc(CSc2nnc(-c3cccnc3)n2-c2ccccc2)cc1,-71.2
11,CCCC(=O)N1CCN(c2ccc(NC(=O)c3cccs3)cc2)CC1,-18.2
12,CCN(CC(=O)Nc1c(C(=O)OC)[nH]c2ccccc12)c1ccc2c(c1)OCO2,-17.4
13,O=C(c1ccc(O)cc1)c1ccc(C(=O)O)c(C(=O)O)c1,23.2
14,Brc1ccc(-c2c(-c3ccsc3)sc3ccccc23)cn1,14.1
15,COc1ccc(-n2cc(CNCCCn3ccnc3)c(-c3cccc(F)c3)n2)cc1,-75.2
16,O=C(c1ccc(Cl)cc1)N1CCN(c2cc(=O)[nH]nc2-c2ccccc2)CC1,-58.3
17,O=C(CCN1C(=O)[C@@H]2Cc3ccccc3CN2C1=O)NCc1ccccc1,-12
18,C/C=C\C=C/C(=O)Nc1cccc(C2=NOC3(C2)C[C@@H](C(N)=O)N(C(=O)COc2ccc(Cl)cc2)C3)c1 (stereo partly shown),-7.47
19,Cc1cccc(-n2nnnc2SCC(=O)Nc2ccc(N3CCN(C)CC3)cc2)c1,-55
20,Cc1oc(-c2cccc(C(F)(F)F)c2)nc1CN1CCOCC1,-3.32
21,COc1ccc(Nc2nc(-c3ccccc3)c3ccccc3n2)cc1,-5.22
22,O=C(CCS(=O)(=O)c1cccc2nonc12)N1CCOCC1,14.6

row,Compound,"hERG current change (%, negative = inhibition) at 10uM [%]"
1,Cc1ccc(-c2csc(NC(=O)CCNC(=O)c3ccccc3Cl)n2)cc1,1.5
2,Cl.O=C(Nc1cc(F)cc(F)c1)c1ccc(NCCCN2CCCCCC2)c([N+](=O)[O-])c1,-72.1
3,NC(=O)c1ccc(NCc2ccco2)c([N+](=O)[O-])c1,6.16
4,Brc1ccc(-c2csc(N/N=C/c3cccnc3)n2)cc1,19.6
5,O=C1CC2(CCCC2)Oc2ccccc21,3.39
6,CCCCc1nc2cc(C(=O)NCc3ccccn3)ccc2o1,2.61
7,CC(C)=C(NC(=O)c1ccco1)C(=O)NCCc1nc2ccccc2[nH]1,1.12
8,O=[N+]([O-])c1cc(/C=N\Nc2ccccn2)ccc1Cl,18.4
9,COc1ccc(CCN(Cc2cc3cccc(C)c3[nH]c2=O)C(=O)NC2CCCCC2)cc1OC,-25
10,Cc1ccc(N(C(=O)CNC(=O)c2ccco2)C(C(=O)NC2CCCC2)c2cccnc2)c(C)c1 (stereo not shown),10.1
11,Cc1ccc(/C=N/NC(=O)NN(C)c2ncc(C(F)(F)F)cc2Cl)cc1,-3.09
12,CCCOC(=O)C(C)n1cnc2scc(-c3ccc(C)cc3)c2c1=O (stereo not shown),6.79
13,Cc1ccc(C)c(CN2CCC(CNC(=O)Nc3ccc(Cl)cc3)CC2)c1,-68.6
14,O=C(NCCCn1ccnc1)c1ccc(N2CCCCC2)c([N+](=O)[O-])c1,-71.7
15,Cc1nc2c(-c3ccccc3)c(C)nn2c(C)c1CC(=O)O,5.02
16,Cc1nc(NC(=O)CN2CCCCC2)sc1C(=O)N(C)C,1.37
17,Cc1ccc(NC(=O)CN2CCC(NC(=O)c3cccc(F)c3)CC2)cc1C,-41.3
18,Cc1ccc(S(=O)(=O)N2CCCCC2)cc1C(=O)N(C)CCOc1ccccc1,-48
19,Cc1ccc(-c2nnc3ccc(SCC(=O)NCc4ccco4)nn23)cc1,-6.59
20,Cc1ccccc1-c1nnc(CN2CCC(C)CC2)o1.Cl,-6.6
21,CC(=O)O[C@@]12CO[C@@H]1C[C@H](OC1OCC(O)C(O)C1O)[C@@]1(C)C(=O)[C@H](O)C3=C(C)[C@@H](OC(=O)[C@H](O)[C@@H](NC(=O)c4ccccc4)c4ccccc4)C[C@@](O)([C@@H](OC(=O)c4ccccc4)C12)C3(C)C (stereo partly shown),-7.05
22,Cc1ccc(NC(=S)N(C)N)cc1Cl,16.8
